Experimental data from PubChem BioAssay (NCI).
The panel holds about 83,000 compounds, 20% with a hit somewhere; the sample as a whole holds those more often.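 Step 1: grow cells in 96-well plates. Step 2: add test compound at a single concentration. Step 3: incubate 48 h. Step 4: record percent growth.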 Values without a mark were called inactive. Activity calls are given as the source filed them. Rule for the calls: active = growth percent below 10; inactive = the rest.

Experiments:
Assay in all cases: NCI-60 one-dose screen, 48 h (100 = growth as untreated, 0 = no growth, -100 = all killed)
Details in all cases: 10 µM unless noted
RPMI-8226 leukemia = system: RPMI-8226 leukemia
OVCAR-8 ovarian = system: OVCAR-8 ovarian
OVCAR-5 ovarian = system: OVCAR-5 ovarian
OVCAR-4 ovarian = system: OVCAR-4 ovarian
SK-OV-3 ovarian = system: SK-OV-3 ovarian
IGROV1 ovarian = system: IGROV1 ovarian
OVCAR-3 ovarian = system: OVCAR-3 ovarian
HS 578T breast = system: HS 578T breast
NCI/ADR-RES ovarian = system: NCI/ADR-RES ovarian
T-47D breast = system: T-47D breast

SMILES	growth (RPMI-8226 leukemia)	growth (OVCAR-8 ovarian)	growth (OVCAR-5 ovarian)	growth (OVCAR-4 ovarian)	growth (SK-OV-3 ovarian)	growth (IGROV1 ovarian)	growth (OVCAR-3 ovarian)	growth (HS 578T breast)	growth (NCI/ADR-RES ovarian)	growth (T-47D breast)
COc1ccc(Nc2ccnc(NCCCNc3ccnc4cc(Cl)ccc34)n2)cc1	-60.5% (active)	5.52% (active)	-19.9% (active)	11.8%	-5.22% (active)	21.7%	-84.5% (active)	-52.2% (active)	35.4%	-51.8% (active)
CCCOc1ccc2c(c1)CC[C@@H]1[C@@H]2CC[C@@]2(C)[C@H]1CC[C@]2(C)O	56.5%	74%	76.7%	81%	75.3%	118%	104%	85%	79.7%	83.4%
OCCOc1c(Cl)cc(Cl)cc1Cl	119%	104%	92.6%	98.1%	106%	115%	118%	98.4%	102%	109%
CCOc1ccccc1C(=O)OCC(=O)Nc1cccc(S(=O)(=O)N(C)C)c1	85.8%	92.9%	94.9%	95.2%	129%	98.5%	126%	95.3%	96.8%	66.5%
Oc1[nH]c2ccc(Cl)cc2c1/C=c1/ccc2c(c1)N=C(c1ccc(C(F)(F)F)cc1)N=2	69%	67.6%	76.2%	59.5%	84.4%	76.8%	32.3%	74%	62.7%	60.5%
COc1ccc2c(c1)/C(=C\c1c[nH]c3ccc(F)cc13)C(=O)N2	61.5%	81.9%	100%	65.1%	93.4%	69.5%	83.7%	99.9%	85.2%	42.8%
COc1cc(/C=C/C(=O)c2c(-c3ccc(F)cc3)nc3sc(C)nn23)cc(OC)c1OC	0.772% (active)	9.66% (active)	18.7%	44.1%	15.5%	28.7%	-16.4% (active)	50.1%	23.4%	-8.41% (active)
CC(C)[C@]12O[C@H]1[C@@H]1O[C@]13[C@]1(O[C@H]1C[C@H]1C4=C(CC[C@@]13C)C(=O)OC4)[C@@H]2OC(=O)CN(C)C	14.7%	14.9%	26.7%	21.1%	52.1%	-17.1% (active)	-1.74% (active)	-0.647% (active)	-5.71% (active)	27.2%
O=C1CN(CO)C(=O)CN1CO	103%	99.7%	94.6%	111%	111%	105%	113%	101%	103%	107%
O=C1c2ccccc2-c2c1nc1ccccc1[n+]2[O-]	106%	108%	94.9%	115%	102%	99.9%	107%	106%	105%	107%
O=C(Nc1ccc(Cl)cc1)Nc1ccc(Oc2nncc3ccccc23)cc1	-0.0795% (active)	19.4%	-16% (active)	-20.8% (active)	56.7%	8.16% (active)	-62.8% (active)	37.5%	37.6%	10.2%
O=C1c2ccccc2C(=O)c2c1cccc2-n1nnc2ccccc21	59.8%	102%	105%	97.5%	119%	82.9%	115%	94.2%	107%	93.5%
O=C(/C(=C/c1cccc([N+](=O)[O-])c1)c1ccccc1)c1ccccc1	-7.27% (active)	13%	74.5%	42.9%	105%	60.4%	23.4%	44.9%	35.8%	69.8%
COc1ccc(COC(C)=O)cc1	103%	106%	98.1%	120%	113%	142%	110%	105%	116%	102%
O=C(O)c1ccc(NC(=O)c2ccc(Nc3ccnc(C(F)(F)F)c3)cc2)cc1	98.3%	102%	107%	103%	98.9%	105%	104%	96.8%	102%	93.8%
CCOC(=O)C1=C(COCCN)NC(C)=C(C(=O)OC)C1c1ccccc1Cl (stereo not given)	45.9%	82%	74.7%	78.9%	94.2%	73.6%	68.5%	80.3%	80%	51.7%
COc1ccc(-c2csc(NC(=O)c3cc(O)c(O)c(O)c3)n2)cc1	41.1%	57.6%	86.1%	58.6%	77.5%	46.4%	72.6%	101%	62.2%	44.7%
Oc1ccccc1/C=N\Nc1ccccc1	43.7%	52%	55.5%	84%	108%	57.3%	79.1%	80.8%	44.1%	44.5%
O=C1CC(=O)N(c2ccccc2)O1	105%	103%	92.9%	110%	98.4%	99%	118%	110%	101%	97.5%
CC(=O)c1nc2ccccc2n1CCn1cc(CC(N)C(=O)O)c2ccccc21 (stereo not given)	90%	99%	96.9%	98.8%	108%	99.1%	108%	109%	97.5%	106%
COC(=O)c1ccc2c(c1)nc(-c1ccc(O)c(OC)c1)n2-c1cc(C(C)(C)C)[nH]n1	72.8%	98.8%	117%	111%	133%	101%	98.1%	98.2%	98.4%	92.3%
COc1ccc(-c2oc3cc(O)c(OC)c(O)c3c(=O)c2OC)cc1O	12.3%	25.3%	57%	65.6%	24.5%	12.2%	-40.1% (active)	-27.4% (active)	-4.16% (active)	53.1%
COc1cc(-c2cc(C(=O)Nc3nc4ccccc4s3)nc3cc(-c4ccccc4)nn23)cc(OC)c1OC	73.7%	60.2%	106%	82.5%	97.7%	99.7%	48.1%	62.1%	73.3%	83.7%
CC(C)C(=O)Cc1cnccn1	109%	102%	108%	117%	116%	106%	111%	96.4%	101%	109%
COc1cc(C2CC(=O)Nc3c2cc(Br)c2ccccc32)cc(Br)c1OC (stereo not given)	43.3%	31.7%	76.2%	-64.2% (active)	-15.1% (active)	26.7%	-13% (active)	39.6%	6.65% (active)	4.99% (active)
Oc1[nH]c2ccccc2c1/C=c1/ccc2c(c1)N=C(c1cc(F)cc(F)c1)N=2	27.5%	76.9%	85%	57.8%	85%	63.3%	55.9%	69.4%	61.4%	40.3%
